Test results published in PubChem BioAssay (NCI).
The panel holds about 83,000 compounds, 20% with a hit somewhere; the sample as a whole holds those more often.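 The endpoint reported here, percent growth, reads 100 for growth as untreated, 0 for no net growth and -100 for all cells dead.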 Values without a mark were called inactive. Calls of active or inactive are those of the source. The calls were made as follows: active = growth percent below 10; inactive = the rest.

Columns and labels:
Assay in all cases: NCI-60 one-dose screen, 48 h (100 = growth as untreated, 0 = no growth, -100 = all killed)
Settings in all cases: 10 µM unless noted
[1] = tested on: SR leukemia
[2] = tested on: RPMI-8226 leukemia
[3] = tested on: OVCAR-8 ovarian
[4] = tested on: OVCAR-5 ovarian
[5] = tested on: OVCAR-4 ovarian
[6] = tested on: SK-OV-3 ovarian
[7] = tested on: IGROV1 ovarian
[8] = tested on: OVCAR-3 ovarian
[9] = tested on: HS 578T breast
[10] = tested on: NCI/ADR-RES ovarian

SMILES | growth [1] | growth [2] | growth [3] | growth [4] | growth [5] | growth [6] | growth [7] | growth [8] | growth [9] | growth [10]
CC(=O)N1CCN(CCNC(=O)n2cc(-c3ccncc3)c(-c3cc(O)cc(Cl)c3)n2)CC1 | 16.7% | 44.9% | 66% | 110% | 116% | 101% | 76.2% | 102% | 91.9% | 101%
CCNc1nnc(COc2ccc(CNC(=O)CCCC/C=C/C(C)C)cc2OC)o1 | 89% | 95.5% | 106% | 103% | 103% | 91.5% | 103% | 106% | 98.6% | 102%
CCn1cnc(C[C@H](NC(=O)[C@@H](NC(=O)Nc2cc(C(F)(F)F)cc(C(F)(F)F)c2)C(C)C)C(=O)OC)c1 | -35.5% [100 µM] (active) | -52.4% [100 µM] (active) | -81.6% [100 µM] (active) | -94.9% [100 µM] (active) | -96.2% [100 µM] (active) | -100% [100 µM] (active) | -71.5% [100 µM] (active) | -89.5% [100 µM] (active) | 7.39% [100 µM] (active) | 0.865% [100 µM] (active)
N=C(N)c1ccc(-c2ccc(-c3cc(Cl)cc(Cl)c3)s2)cc1 | -16.6% (active) | -48.9% (active) | -12.5% (active) | -78.3% (active) | -66.1% (active) | -78.6% (active) | -73.8% (active) | -83.4% (active) | -46.8% (active) | -47.4% (active)
COc1ccc(C2=NN(C(=O)c3cc(-c4ccc(C)cc4)nc4ccccc34)C(c3cc(-c4ccccc4)nn3-c3ccccc3)C2)cc1 (stereo not given) | 89.5% | 78.1% | 93.3% | 102% | 93.3% | 112% | 98.3% | 84.4% | 95.8% | 92.5%
CC[C@H](Nc1ncnc2nc[nH]c12)c1nc2cccc(NCc3ccc(C(=O)NO)nc3)c2c(=O)n1-c1ccccc1 | 11.6% | 6.61% (active) | 36.9% | 84.9% | 70.4% | 80.8% | 30.9% | 41.5% | 13.8% | 106%
CCCCN(CCCC)CC(O)CN(CC)CC (stereo not given) | 97% | 97.4% | 104% | 95.3% | 97% | 99% | 100% | 113% | 120% | 105%
COc1ccc(-c2nnc(SCC(=O)Nc3ccc(C(=O)/C=C/c4cc(OC)c(OC)c(OC)c4)cc3)n2-c2ccccc2)cc1OC | 75% [100 µM] | 16.7% [100 µM] | 15.9% [100 µM] | 19.2% [100 µM] | -49% [100 µM] (active) | -54.7% [100 µM] (active) | -36.1% [100 µM] (active) | -37% [100 µM] (active) | 4.23% [100 µM] (active) | 46% [100 µM]
COC(=O)C(Cc1cnc[nH]1)N1CC(=O)N2[C@@H](c3ccccc3)SC[C@H]2C1=O (stereo not given in full) | 106% | 105% | 98.4% | 103% | 111% | 115% | 116% | 111% | 106% | 107%
Nc1ccc(N=Nc2ccccc2)c2cc(S(=O)(=O)O)ccc12 | 95.8% | 103% | 96.5% | 107% | 107% | 97.8% | 108% | 108% | 104% | 101%
O=C1N/C(=N\c2nnc(-c3ccc(O)cc3)s2)S/C1=C\c1ccccc1O | 99.4% | 101% | 96.8% | 93.7% | 88.2% | 112% | 99.1% | 93.2% | 90.3% | 97.8%
CCCCN(CCCC)CCCNc1c2c(nc3ccc(Cl)cc13)CCCC2 | 75.8% | 102% | 102% | 84% | 84.7% | 105% | 79.5% | 88.9% | 104% | 94.4%
NC(=O)c1c(Nc2ccccc2)nn2cc(-c3nc4ccccc4s3)c(N)nc12 | 82.8% | 96.4% | 102% | 104% | 97.1% | 94.8% | 93.3% | 107% | 93.3% | 98.9%
COc1cc(OC)cc(-c2ccc(-c3ccc(C(=N)N)cc3)s2)c1 | -4.93% (active) | -58.2% (active) | -27.8% (active) | -82% (active) | -67.5% (active) | -81.9% (active) | -71.1% (active) | -86.2% (active) | -51.8% (active) | -51.4% (active)
CCCNC(=O)Oc1ccc(/C(=C(/C)Cc2ccc(OC)cc2)c2ccc(OCCN3CCCC3)cc2)cc1 | -20.2% (active) | 49.5% | 79.5% | 88.4% | 61.5% | 81.3% | 81.9% | 83.6% | 58.3% | 75.9%
CCOC(=O)/C(C#N)=C(/CC)OCC | 85.6% | 103% | 98.8% | 106% | 106% | 105% | 105% | 104% | 115% | 112%
Cc1nnc(-c2cc3c(ccc4ccccc43)oc2=O)c2cn(-c3ccc(Cl)cc3)nc12 | 80.4% | 75% | 96.3% | 108% | 83.8% | 91.7% | 87% | 89.8% | 93.8% | 96.3%
COc1cc(-c2nn(-c3ccc(NC(=O)c4ccc(Cl)c(Cl)c4)cc3)cc2-c2ccncc2)ccc1Cl | 11.3% | 4.1% (active) | 31.4% | 81.8% | 57% | 94.4% | 96.3% | 68.4% | -23.7% (active) | 72.5%
Cn1c2c(cc(S(=O)(=O)c3ccccc3)c1=O)CCc1c-2cnn1-c1ccc(Cl)cc1 | 52% | 49.3% | -48.4% (active) | 26.2% | -9.94% (active) | 1.98% (active) | 50.6% | 56.4% | -10.1% (active) | 39.3%
COc1cc(NC(C)CCCN)c2nccc(C)c2c1OC (stereo not given) | 69.4% | 65.7% | 98.2% | 91.8% | 29% | 96.1% | 92.8% | 44.4% | 87.3% | 98.2%
c1ccc(-c2cn3ccnc3c(-c3ccc4ncn(C5CCCCC5)c4c3)n2)cc1 | 40.2% | 14.3% | 36.1% | 92.1% | 65.5% | 92.5% | 88% | 58.2% | 76.2% | 49.5%
CC(=O)OC1CC2C3CCC4C[C@@H](NC(=O)C=C(C)C)CC[C@]4(C)C3CC[C@]2(C)[C@H]1C(C)N(C)C (stereo not given in full) | -21% (active) | 13.9% | 45.1% | 58.9% | -8.18% (active) | 25.8% | 33.6% | -4.96% (active) | 0.863% (active) | 41.7%
COc1cc(-c2nn(-c3ccc(NC(=O)c4ccc(Cl)c(C(F)(F)F)c4)cc3)cc2-c2ccncc2)ccc1Cl | 2.82% (active) | -23% (active) | 49.2% | 55.7% | 46.4% | 60.5% | 46.7% | 28.7% | -49.7% (active) | 30.7%
O=C(NCCO)C(F)(F)F | 98.7% | 109% | 103% | 96.6% | 118% | 100% | 106% | 101% | 106% | 106%
COc1ccc(Cn2cc3c(c2-c2ccc(O)cc2)CCc2cnoc2-3)cc1 | 11.5% | 26.6% | 34.9% | 41.2% | 48.4% | 12% | 19.7% | -14.7% (active) | 5.28% (active) | -1.58% (active)
COC(=O)c1ccc2[nH]c(O)c(C(=Nc3ccc(N(C)C(=O)CN4CCN(C)CC4)cc3)c3ccc([N+](=O)[O-])cc3)c2c1 | 5.48% (active) | 31% | 37% | 94.3% | 46.9% | 22.5% | 19.1% | 53.6% | 27.6% | 104%
CCc1c(C)c2ccc(OCC(=O)N=Nc3c(O)[nH]c4ccccc34)c(C)c2oc1=O | 8.17% (active) | -3.81% (active) | -11.3% (active) | 24% | -21.7% (active) | 80.9% | 7.99% (active) | -58.2% (active) | -5.77% (active) | 47.7%
